PubChem BioAssay (NCI)
This is part of a sample that, as a whole, favours compounds with a hit. Of some 83,000 tested, about 20% had one in any assay.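 Note: values are percent growth. 100 is the growth of untreated cells, values between 100 and 0 indicate rising inhibition; between -100 and 0 indicates cell death.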 Values without a mark were called inactive. Activity calls are given as the source filed them. How the source made its calls: active means growth percent below 10; inactive means the rest.

Columns and labels:
Experiment in all cases: NCI-60 one-dose screen, 48 h (100 = growth as untreated, 0 = no growth, -100 = all killed)
Conditions in all cases: 10 µM unless noted
T-47D breast = system: T-47D breast
BT-549 breast = system: BT-549 breast
MDA-MB-435 melanoma = system: MDA-MB-435 melanoma
SW-620 colon = system: SW-620 colon
MCF7 breast = system: MCF7 breast
HCT-116 colon = system: HCT-116 colon
HCC-2998 colon = system: HCC-2998 colon
KM12 colon = system: KM12 colon

| Compound | growth (T-47D breast) | growth (BT-549 breast) | growth (MDA-MB-435 melanoma) | growth (SW-620 colon) | growth (MCF7 breast) | growth (HCT-116 colon) | growth (HCC-2998 colon) | growth (KM12 colon) |
| --- | --- | --- | --- | --- | --- | --- | --- | --- |
| CC1CCC(C)N(C)C1 (centres undefined) | 96.9% | 87.6% | 111% | 113% | 96.5% | 97.9% | 85.2% | 110% |
| Clc1cccc(-c2cc(-c3ccc4c(c3)OCCO4)[nH]n2)c1 | 22% [25 µM] | 53.7% [25 µM] | -37.5% [25 µM] (active) | 27.5% [25 µM] | 15.6% [25 µM] | 26.3% [25 µM] | 58.1% [25 µM] | 25.7% [25 µM] |
| COc1ccc(-c2nc3sccn3c2/C=C/C(=O)c2cc(F)cc(F)c2)cc1 | 40.5% | 127% | 94.2% | 53.9% | 20.3% | 53.7% | 51.3% | 84.3% |
| COc1cc(/C(C#N)=C/c2ccc3c(c2OC)OCO3)cc2c1OCO2 | 52.7% | 71.7% | -39.4% (active) | 19.8% | 21.4% | 16.7% | 12.8% | 17.4% |
| CN(C)CCN1C(=O)c2ccc3c4c(ccc(c24)C1=O)C(=O)N(CCN=C=S)C3=O | -54.5% (active) | -87.5% (active) | -90.9% (active) | -68.1% (active) | -67.7% (active) | -71.9% (active) | -87.4% (active) | -93% (active) |
| C=C(C)[C@@H]1C[C@H](O)Cc2cc(F)ccc2N1 | 95.6% | 98.1% | 97.7% | 91.9% | 103% | 92.9% | 118% | 106% |
| COc1ccc(-c2ccc(C)n2-c2ccc(-c3nc4ccccc4s3)cc2)cc1 | 73.3% | 108% | 89.6% | 89.6% | 92.7% | 85.5% | 91.7% | 86.3% |
| COc1ccc(-n2c(=S)sc3c(Cl)nc(C)nc32)c(OC)c1 | 51.3% | 90.8% | 30.9% | 45.4% | 13.8% | 0.658% (active) | 35.4% | 25.4% |
| COc1ccc(-c2c(N)n[nH]c2-c2cc(OC)c(OC)c(OC)c2)cc1 | 75.1% | 50.9% | -40.7% (active) | 21% | 23% | 9.76% (active) | -2.65% (active) | 14% |
| CCNc1nc(S(=O)(=O)CC)nc2ccccc12 | 92.4% | 91.2% | 81.9% | 106% | 95.8% | 91.7% | 115% | 94.9% |
| CC(=O)Oc1csc(N(C(C)=O)c2cc(C(=O)O)cc(C(=O)O)c2)n1 | 108% | 82.8% | 102% | 96.1% | 95% | 91.3% | 98.6% | 99.8% |
| COc1ccc(S(=O)(=O)NCCCNc2nccc(-c3c(-c4cccc([N+](=O)[O-])c4)nc4sccn34)n2)cc1 | 3.31% (active) | 36.5% | 42.1% | 91.4% | 34.5% | 48.7% | 82.1% | 28.9% |
| O=C([O][Sn]([O]C(=O)c1ccccn1)([c]1ccccc1)[c]1ccccc1)c1ccccn1 | -14.9% (active) | 98.5% | 80.6% | 0.566% (active) | 31.8% | 30.7% | 88.3% | 97.4% |
| O=C(Nc1ccc(NCCN2CCOCC2)nc1)c1ccc([N+](=O)[O-])cc1 | 107% | 98.6% | 97.8% | 104% | 89.2% | 97.2% | 101% | 104% |
| COc1cc(C(=O)/C=C/c2c(C)n([O-])c3ccc(C(F)(F)F)cc3[n+]2=O)cc(OC)c1OC | 18.3% | 80.6% | 94.1% | 26% | 45.4% | 21.1% | 105% | 91.4% |
| C=C[C@@H]1C[C@H](O)Cc2ccccc2N1 | 118% | 113% | 107% | 105% | 105% | 113% | 99.6% | 109% |
| COc1cc(NC(N)=NCCC(C)(C)c2ccc(C(F)(F)F)cc2)ncc1C#N | -2.85% (active) | 53.9% | 17% | -0.0248% (active) | -31.3% (active) | -75.7% (active) | -77.8% (active) | 15.4% |
| CCN1C(=O)N(CC)C2C1NN=c1s/c(=C\c3cccnc3)c(=O)n12 (centres undefined) | 53.4% | 57.3% | -46.6% (active) | 26.5% | 21.7% | 15.8% | 26.8% | 19.5% |
| CCCN=C1NC(=O)/C(=C/c2nc(-c3ccc(OC)cc3)n3ccccc23)S1 | 87.3% | 90.5% | 109% | 72.9% | 77.5% | 26.3% | 97% | 48.8% |
| O=C1/C(=C/c2ccc(Cl)cc2)CN(Cc2cn(CCNc3ccnc4cc(Cl)ccc34)nn2)C/C1=C\c1ccc(Cl)cc1 | -32.6% (active) | -96.4% (active) | -98.6% (active) | -92.5% (active) | -100% (active) | -85.5% (active) | -95.1% (active) | -93.9% (active) |
| CO[C@H]1NC(=O)N(S(=O)(=O)c2ccc(Cl)cc2)[C@@H]1OC | 105% | 108% | 97.3% | 108% | 99.4% | 110% | 110% | 103% |
| Cc1ccc(-c2cc3nc(C(Cl)Cl)nc(-c4cccnc4)n3n2)cc1 | 37.9% | 73.4% | 1.09% (active) | 0.933% (active) | 41.5% | 6.32% (active) | -53.9% (active) | -35.4% (active) |
| O=C(c1ccccc1)c1c(/C=C/c2ccccc2)c2ccccc2[nH]c1=O | 93.5% | 92.4% | 98.2% | 101% | 97.3% | 100% | 111% | 96% |
| O=C(CCl)N(C1CCCCC1)C1CCCCC1 | 101% | 97.4% | 106% | 113% | 96.7% | 101% | 107% | 112% |
| C=C(C)[C@@H]1CC[C@]2(C(=O)N3CCNCC3)CC[C@]3(C)[C@H](CC[C@@H]4[C@@]5(C)C/C(=C/c6ccncc6)C(=O)C(C)(C)[C@@H]5CC[C@]43C)[C@@H]12 | 102% | 105% | 105% | 109% | 79.7% | 102% | 109% | 109% |
| COC(=O)[C@]12CC[C@@H](C)[C@H](C)[C@@H]1C1=CC[C@@H]3[C@@]4(C)C(C=O)=C[C@@](C)(COC(=O)c5ccco5)[C@@H]4[C@H](O)C[C@@]3(C)[C@]1(C)CC2 | 13.4% | -3.09% (active) | -57.4% (active) | -55.7% (active) | -19.2% (active) | -75.8% (active) | -84.8% (active) | -56.8% (active) |
| COc1ccc(N=Cc2c(O)ccc3c2oc2cc(Cl)c(O)c(Cl)c23)cc1 | 87.9% | 53.3% | 94% | 99.2% | 69.6% | 91.5% | 88.7% | 104% |
| CCOC(=O)/C(C#N)=C1/C(=O)Nc2ccccc21 | 98.7% | 112% | 119% | 109% | 103% | 98.4% | 109% | 112% |
